PubChem BioAssay (NCATS)
Records with an inconclusive call do not appear. Entries that show only a call come without a potency. The source made the active and inactive calls. The call rests on the fitted dose curve; in most records, active means well fitted inhibition curve with a large enough effect; inconclusive means small, poorly fitted or top-dose-only effect, or effect the other way; inactive means flat fitted curve, though single readings scatter.

Target: ATP-dependent 6-phosphofructokinase (Trypanosoma brucei brucei) (UniProt O15648)
Sequence (O15648 whole entry, looked up): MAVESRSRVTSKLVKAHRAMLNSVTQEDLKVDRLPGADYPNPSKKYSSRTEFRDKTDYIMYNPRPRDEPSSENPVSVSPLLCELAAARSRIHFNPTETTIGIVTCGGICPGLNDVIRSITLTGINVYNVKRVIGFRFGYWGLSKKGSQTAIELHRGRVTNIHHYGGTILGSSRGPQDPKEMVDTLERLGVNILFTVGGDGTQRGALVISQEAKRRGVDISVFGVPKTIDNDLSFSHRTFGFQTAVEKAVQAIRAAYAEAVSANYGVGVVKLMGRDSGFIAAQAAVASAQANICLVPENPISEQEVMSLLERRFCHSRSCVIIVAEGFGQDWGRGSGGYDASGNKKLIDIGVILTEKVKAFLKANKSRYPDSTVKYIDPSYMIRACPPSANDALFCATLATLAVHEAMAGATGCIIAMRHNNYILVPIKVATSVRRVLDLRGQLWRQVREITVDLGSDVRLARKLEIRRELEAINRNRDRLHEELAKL
Assay: qHTS Assay to Find Inhibitors of T. brucei phosphofructokinase: hit validation (AID 492961)
Summary of the method: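 Luminescence from ADP-Glo reports ADP generated as T. brucei PFK (1.25 nM) phosphorylates 0.5 mM fructose-6-phosphate using 0.1 mM ATP. Reactions ran 45 min at room temperature, pH 8.0.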
Potency means the concentration at half of the fitted maximal effect.

SMILES	Potency
O=C1CN(O)C(c2ccccc2)=c2cc(Cl)ccc2=N1	inactive
Clc1ccc(C2(Cn3cncn3)OCCO2)c(Cl)c1	inactive
O=C(CS(=O)C(c1ccccc1)c1ccccc1)NO (stereo unspecified)	inactive
O=C(O)C(Cl)(Cl)Cl	inactive
O=C(NCNC(=O)NC1C(=O)NC(=O)N1CO)NC1C(=O)NC(=O)N1CO (stereo unspecified)	inactive
O=[N+]([O-])c1ccc(F)c([N+](=O)[O-])c1	inactive
ClCC1CO1 (stereo unspecified)	inactive
CCC1(C)CC(=O)NC(=O)C1	inactive
ClC(Cl)(Cl)Cl	inactive
CN1[C@@H]2CC[C@H]1CC(OC1c3ccccc3CCc3ccccc31)C2 (stereo partly specified)	inactive
O=Cc1ccco1	inactive
C=CCN1CC[C@]23c4c5ccc(O)c4O[C@H]2[C@@H](O)C=C[C@H]3[C@H]1C5	inactive
c1ccc2sc(SNC3CCCCC3)nc2c1	inactive
O=C1CCCCC1CN1CCCCC1 (stereo unspecified)	inactive
O=[N+]([O-])C(Br)(CO)CO	8.91 µM (active)
CNC(=O)Oc1ccccc1C(=O)Nc1ccccc1	inactive
O=[N+]([O-])c1cc(I)c(O)c(I)c1	inactive
S=C=S	inactive

SMILES	Potency
O=CC=O	inactive
N#CC1(N2CCCCC2)CCCCC1	inactive
C[N+]1(C)CCCCC1COC(=O)C(O)(c1ccccc1)c1ccccc1 (stereo unspecified)	inactive
CC[N+](C)(CC)CCOC(=O)C(O)(c1ccccc1)c1ccccc1	inactive
C[C@H]1CC[C@@H]2[C@@H](C)[C@H]3[C@H](C[C@H]4[C@@H]5CC=C6CC(O[C@@H]7O[C@H](CO)[C@H](O)[C@H](O[C@@H]8O[C@H](CO)[C@@H](O)[C@H](O)[C@H]8O)[C@H]7O[C@H]7O[C@@H](C)[C@H](O)[C@@H](O)[C@H]7O)CC[C@]6(C)[C@H]5CC[C@]34C)N2C1 (stereo partly specified)	inactive
O=C1CCO1	inactive
CC(C)(C)c1cc(O)ccc1O	inactive
CC(=O)OC1CN2CCC1CC2 (stereo unspecified)	inactive
CN1CCCC(=C(c2cccs2)c2cccs2)C1	inactive
c1ccc(C2(N3CCCC3)CCCCC2)cc1	inactive
CCON=O	inactive
CC1CCC(C(C)C)C(OC(=O)c2ccccc2N)C1 (stereo unspecified)	inactive
CCNC(C)Cc1cccc(C(F)(F)F)c1 (stereo unspecified)	inactive
CC(Cc1ccccc1)NC=O (stereo unspecified)	inactive
ClC=C(Cl)Cl	inactive
O=S(=O)(O)c1cc(O)ccc1O	inactive
O=c1[nH]c(=O)n(Cl)c(=O)n1Cl	inactive
CCC1C(C)=NN=C(c2ccc(OC)c(OC)c2)c2cc(OC)c(OC)cc21 (stereo unspecified)	inactive
